The values that follow come from PubChem BioAssay (EPA / NIEHS).

Records with an inconclusive call do not appear. Active and inactive are the calls of the source. The calls were made as follows, unless noted: active = hit-call score of the fitted dose curve at least 0.9, where 1 is the maximum; inactive = score below 0.9.

Estrogen receptor (Homo sapiens), sequence (P03372 whole entry, looked up, the tested form may be a part): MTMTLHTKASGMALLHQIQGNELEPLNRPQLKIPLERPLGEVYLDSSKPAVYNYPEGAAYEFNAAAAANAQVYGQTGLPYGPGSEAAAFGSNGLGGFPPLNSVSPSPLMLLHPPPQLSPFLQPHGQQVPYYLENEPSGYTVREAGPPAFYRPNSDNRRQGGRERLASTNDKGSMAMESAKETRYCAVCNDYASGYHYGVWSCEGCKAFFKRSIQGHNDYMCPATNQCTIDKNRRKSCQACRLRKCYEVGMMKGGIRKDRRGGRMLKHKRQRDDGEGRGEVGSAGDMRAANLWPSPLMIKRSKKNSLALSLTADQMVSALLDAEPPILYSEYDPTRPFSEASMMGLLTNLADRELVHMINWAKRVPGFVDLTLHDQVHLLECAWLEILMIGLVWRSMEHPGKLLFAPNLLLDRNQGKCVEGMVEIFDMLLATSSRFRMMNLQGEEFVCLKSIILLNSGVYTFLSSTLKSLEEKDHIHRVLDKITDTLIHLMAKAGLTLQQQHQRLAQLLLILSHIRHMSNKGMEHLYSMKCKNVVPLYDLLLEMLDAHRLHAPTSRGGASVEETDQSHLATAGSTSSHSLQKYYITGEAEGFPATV

Tested on in one experiment: not listed separately
Description: ATG_TGFb_CIS: Attagene CIS-FACTORIAL HepG2 Assay for human Transforming Growth Factor (TGF) (AID 2282967). The settings on record: HepG2 Attagene CIS TGFb reporter, mRNA transcription; actives raise or lower the signal. Summed up:
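Cells were dosed for 24 hours, after which total RNA was reverse-transcribed and reporter sequences amplified, labeled and sized by capillary electrophoresis. Activity was fitted in both directions against DMSO.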
For the compound `CCOC(=O)c1ccc(C)cc1`, the compound was classed as inactive.
The same measure, in the same setting: the same measure for `c1ccc(Nc2cccc3ccccc23)cc1`: “inactive”.
On the same count and under the same terms, then `CCCCCCCC(=O)OCC`, with “inactive”; and `COC(=O)CC(C)CCC=C(C)C` (stereo unspecified), with “inactive”; and `CC(C)(CO)COC(=O)C(C)(C)CO`, with “inactive”.
As for `C[Si](C)(C)N[Si](C)(C)C`, the call was inactive.
In the case of `C=CC(C)(CCC=C(C)C)OC(=O)C=Cc1ccccc1` (stereo unspecified), the compound was called inactive.
Same read-out and setting: then `[Cl][Eu]([Cl])[Cl]`, with “inactive”.
Still for that read-out and setting: then `CC(C)(C)C1CCC(=O)CC1`, with “inactive”.
Still for that read-out and setting: then `CCN(CC)c1cccc(C)c1`, with “inactive”; and `Fc1ccc(Br)cc1`, with “inactive”; and `CCCc1ccc(O)c(OC)c1`, with “inactive”.
For `COC(OC)(C(=O)c1ccccc1)c1ccccc1`, the AC50 is 138 µM (active).
With `CCc1cccc(C)c1N`, the compound was classed as inactive.
As for `CCCCOCCOCCOC(C)=O`, the result was inactive.
Still for that read-out and setting: the same measure for `CCCCC(CC)COS(=O)(=O)O` (stereo unspecified): “inactive”.
The same measure, in the same setting: then `CCOC(=O)C1=NOC(c2ccccc2)(c2ccccc2)C1`, with “inactive”.
Same read-out and setting: the same measure for `CCC[Si](OC)(OC)OC`: “inactive”.
For the compound `CCCCC(CC)COC(=O)/C=C/c1ccc(OC)cc1` (stereo unspecified), the call was inactive.
As for `CCCCCCCCCCCCCCCCCCOS(=O)(=O)O`, the compound was called inactive.
As for `COc1ccc(C(=O)/C(Br)=C\C(=O)O)cc1`, the call was inactive.
On the same count and under the same terms, then `CC(=O)OCCc1ccccc1`, with “inactive”; and `CCCCCCOc1ccc(N)cc1`, with “inactive”.
The same measure, in the same setting: then `OCCCc1ccccc1`, with “inactive”; and `C=C(C)C1CC=C(C)C(OC(C)=O)C1` (stereo unspecified), with “inactive”.
Same read-out and setting: the same measure for `CCC1COC(=O)O1` (stereo unspecified): “inactive”.
Consider `O=C(O)/C=C/c1ccccc1`, for which the call was inactive.
On the same count and under the same terms, then `CCCCCCOC(=O)CCCCC(=O)OCCCCCC`, with “inactive”; and `Cc1ccc(S(=O)(=O)N=C=O)cc1`, with “inactive”.
On the same count and under the same terms, then `CC(C)(O)Cc1ccccc1`, with “inactive”; and `CCOC(=O)/C=C\C(=O)OCC`, with “inactive”; and `COc1nccnc1CC(C)C`, with “inactive”.
Still for that read-out and setting: then `CCOC(=O)C1=NN(c2ccc(Cl)cc2Cl)C(C)(C(=O)OCC)C1` (stereo unspecified), with “inactive”; and `C=CC(=O)O[C@H]1C[C@@H]2CC[C@@]1(C)C2(C)C`, with “inactive”; and `Nc1ccc(O)c([N+](=O)[O-])c1`, with “inactive”.
Consider `Oc1c(Cl)cc(Cl)c(Cl)c1Cl`, for which the compound was called inactive.
Same read-out and setting: the same measure for `C=C(C)C(=O)OCCOC(=O)C(=C)C`: “inactive”.

Tested on in a further experiment: not listed separately
As to the kind of experiment: ATG_VDRE_CIS: Attagene CIS-FACTORIAL HepG2 Assay for human Vitamin D Receptor Element (VDRE) (AID 2282968). The settings on record: HepG2 VDRE cis-reporter transcription, actives raise or lower the signal. Summed up:
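Transfected HepG2 reporter cells, chemical treatment 24 h. RNA isolated, cDNA amplified with reporter-specific primers, products analysed by capillary electrophoresis. Endpoint fitted in both directions versus DMSO.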
Consider `CCOC(=O)c1ccc(C)cc1`, for which the call was inactive.
For the compound `c1ccc(Nc2cccc3ccccc23)cc1`, the AC50 was 10.3 µM (active).
For `CCCCCCCC(=O)OCC`, the compound was called inactive.
With `COC(=O)CC(C)CCC=C(C)C` (stereo unspecified), the call was inactive.
On to `CC(C)(CO)COC(=O)C(C)(C)CO`, for which the call was inactive.
Still for that read-out and setting: then `C[Si](C)(C)N[Si](C)(C)C`, with “inactive”.
Still for that read-out and setting: then `C=CC(C)(CCC=C(C)C)OC(=O)C=Cc1ccccc1` (stereo unspecified), with “inactive”; and `[Cl][Eu]([Cl])[Cl]`, with “inactive”; and `CC(C)(C)C1CCC(=O)CC1`, with “inactive”.
On the same count and under the same terms, the same measure for `CCN(CC)c1cccc(C)c1`: “inactive”.
Turning to `Fc1ccc(Br)cc1`, the compound was called inactive.
The same measure, in the same setting: the same measure for `CCCc1ccc(O)c(OC)c1`: “inactive”.
In the case of `COC(OC)(C(=O)c1ccccc1)c1ccccc1`, the AC50 is 5.89 µM (active).
`CCc1cccc(C)c1N`: the compound was called inactive.
The same measure, in the same setting: the same measure for `CCCCOCCOCCOC(C)=O`: “inactive”; for `CCCCC(CC)COS(=O)(=O)O` (stereo unspecified): “inactive”; for `CCOC(=O)C1=NOC(c2ccccc2)(c2ccccc2)C1`: “inactive”.
Still for that read-out and setting: then `CCC[Si](OC)(OC)OC`, with “inactive”; and `CCCCC(CC)COC(=O)/C=C/c1ccc(OC)cc1` (stereo unspecified), with “inactive”.
`CCCCCCCCCCCCCCCCCCOS(=O)(=O)O`: the AC50 was 51.7 µM (active).
Regarding `COc1ccc(C(=O)/C(Br)=C\C(=O)O)cc1`, the AC50 was 35.7 µM (active).
In the case of `CC(=O)OCCc1ccccc1`, the compound was called inactive.
The same measure, in the same setting: the same measure for `CCCCCCOc1ccc(N)cc1`: “inactive”.
Still for that read-out and setting: then `OCCCc1ccccc1`, with “inactive”; and `C=C(C)C1CC=C(C)C(OC(C)=O)C1` (stereo unspecified), with “inactive”; and `CCC1COC(=O)O1` (stereo unspecified), with “inactive”.
Still for that read-out and setting: then `O=C(O)/C=C/c1ccccc1`, with “inactive”.
For `CCCCCCOC(=O)CCCCC(=O)OCCCCCC`, the result was inactive.
Regarding `Cc1ccc(S(=O)(=O)N=C=O)cc1`, the outcome was inactive.
The same measure, in the same setting: the same measure for `CC(C)(O)Cc1ccccc1`: “inactive”; for `CCOC(=O)/C=C\C(=O)OCC`: “inactive”.
As to `COc1nccnc1CC(C)C`, the outcome was inactive.
For the compound `CCOC(=O)C1=NN(c2ccc(Cl)cc2Cl)C(C)(C(=O)OCC)C1` (stereo unspecified), the outcome was inactive.
Consider `C=CC(=O)O[C@H]1C[C@@H]2CC[C@@]1(C)C2(C)C`, for which the compound was called inactive.
Same read-out and setting: the same measure for `Nc1ccc(O)c([N+](=O)[O-])c1`: “inactive”.
As for `Oc1c(Cl)cc(Cl)c(Cl)c1Cl`, the AC50 was 59.8 µM (active).
In the case of `C=C(C)C(=O)OCCOC(=O)C(=C)C`, the outcome was inactive.

The target in another experiment is Estrogen receptor (Homo sapiens) (UniProt P03372). Description: ATG_ERa_TRANS: Attagene TRANS-FACTORIAL HepG2 Assay for human Estrogen Receptor alpha (ERa) (AID 2282970; active = hit-call score of the fitted dose curve at least 0.9, where 1 is the maximum). To be noted: HepG2 Attagene TRANS ERa GAL4 reporter, mRNA. Summed up:
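Signal derives from fluorescence of labelled reporter PCR fragments separated by capillary electrophoresis. HepG2 cells transiently carrying multiple GAL4-UAS reporter units were treated 24 hours, and induction above DMSO baseline was fitted as activity.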
As for `CCOC(=O)c1ccc(C)cc1`, the result was inactive.
In the case of `c1ccc(Nc2cccc3ccccc23)cc1`, the AC50 is 2.75 µM (active).
As to `CCCCCCCC(=O)OCC`, the result was inactive.
`COC(=O)CC(C)CCC=C(C)C` (stereo unspecified): the compound was classed as inactive.
Same read-out and setting: the same measure for `CC(C)(CO)COC(=O)C(C)(C)CO`: “inactive”; for `C[Si](C)(C)N[Si](C)(C)C`: “inactive”.
As for `C=CC(C)(CCC=C(C)C)OC(=O)C=Cc1ccccc1` (stereo unspecified), the AC50 was 7.3 µM (active).
Same read-out and setting: the same measure for `[Cl][Eu]([Cl])[Cl]`: 36.6 µM (active).
`CC(C)(C)C1CCC(=O)CC1`: the outcome was inactive.
On the same count and under the same terms, then `CCN(CC)c1cccc(C)c1`, with “inactive”.
In the case of `Fc1ccc(Br)cc1`, the AC50 is 79.7 µM (active).
For the compound `CCCc1ccc(O)c(OC)c1`, the result was inactive.
Regarding `COC(OC)(C(=O)c1ccccc1)c1ccccc1`, the AC50 is 0.817 µM (active).
For the compound `CCc1cccc(C)c1N`, the compound was classed as inactive.
The same measure, in the same setting: then `CCCCOCCOCCOC(C)=O`, with “inactive”; and `CCCCC(CC)COS(=O)(=O)O` (stereo unspecified), with “inactive”.
Still for that read-out and setting: then `CCOC(=O)C1=NOC(c2ccccc2)(c2ccccc2)C1`, with “inactive”; and `CCC[Si](OC)(OC)OC`, with “inactive”; and `CCCCC(CC)COC(=O)/C=C/c1ccc(OC)cc1` (stereo unspecified), with “inactive”.
As for `CCCCCCCCCCCCCCCCCCOS(=O)(=O)O`, the result was inactive.
Still for that read-out and setting: the same measure for `COc1ccc(C(=O)/C(Br)=C\C(=O)O)cc1`: “inactive”; for `CC(=O)OCCc1ccccc1`: “inactive”; for `CCCCCCOc1ccc(N)cc1`: “inactive”.
Still for that read-out and setting: then `OCCCc1ccccc1`, with “inactive”; and `C=C(C)C1CC=C(C)C(OC(C)=O)C1` (stereo unspecified), with “inactive”.
Regarding `CCC1COC(=O)O1` (stereo unspecified), the result was inactive.
For the compound `O=C(O)/C=C/c1ccccc1`, the AC50 is 61.7 µM (active).
For `CCCCCCOC(=O)CCCCC(=O)OCCCCCC`, the call was inactive.
Same read-out and setting: then `Cc1ccc(S(=O)(=O)N=C=O)cc1`, with “inactive”; and `CC(C)(O)Cc1ccccc1`, with “inactive”.
In the case of `CCOC(=O)/C=C\C(=O)OCC`, the compound was called inactive.
On the same count and under the same terms, then `COc1nccnc1CC(C)C`, with “inactive”; and `CCOC(=O)C1=NN(c2ccc(Cl)cc2Cl)C(C)(C(=O)OCC)C1` (stereo unspecified), with “inactive”.
On to `C=CC(=O)O[C@H]1C[C@@H]2CC[C@@]1(C)C2(C)C`, for which the concentration at half-maximal activity (AC50) is 100 µM (active).
`Nc1ccc(O)c([N+](=O)[O-])c1`: the compound was called inactive.
Regarding `Oc1c(Cl)cc(Cl)c(Cl)c1Cl`, the outcome was inactive.
The same measure, in the same setting: the same measure for `C=C(C)C(=O)OCCOC(=O)C(=C)C`: “inactive”.
